Here are results for 24 sequences from doi:10.1101/2024.03.05.583629.

The target in one assay is pT7_6His-AlfaTag-HOXD13 (human, UniProt P35453 263-343). As to the kind of experiment: PADIT-seq. The settings on record: dsDNA, one strand shown.
The target of the next assay is pT7_6His-AlfaTag-ZIF268 (human, UniProt P18146 335-423). As to the kind of experiment: PADIT-seq. The following applies: dsDNA, one strand shown.

Sequence of pT7_6His-AlfaTag-HOXD13 (P35453 263-343): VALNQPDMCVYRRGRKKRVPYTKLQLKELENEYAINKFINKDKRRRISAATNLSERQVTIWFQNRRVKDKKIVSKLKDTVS

For “CTCGAGGATATCAAGATCTGGCCTCGGCCTATGGGCGGGAACCTCTAGCTAGCCGACTCACTATAGGGATAATCGCCCTGAGCAAAGACC”, the results for the binding signal with pT7_6His-AlfaTag-HOXD13 and with pT7_6His-AlfaTag-ZIF268 were -0.949 ± 0.119 log2FC and 0.0355 ± 0.0969 log2FC, respectively.

“CTCGAGGATATCAAGATCTGGCCTCGGCTTTTTAGGCGGAACCTCTAGCTAGCCGACTCACTATAGGGATAATCGCCCTGAGCAAAGACC”: the binding signal with pT7_6His-AlfaTag-HOXD13 was found to be 0.0492 ± 0.119 log2FC; with pT7_6His-AlfaTag-ZIF268, 0.0276 ± 0.11 log2FC.

With “CTCGAGGATATCAAGATCTGGCCTCGGCCACATAAAAGGAACCTCTAGCTAGCCGACTCACTATAGGGATAATCGCCCTGAGCAAAGACC”, the binding signal with pT7_6His-AlfaTag-HOXD13 was determined as 2.6 ± 0.0844 log2FC; in the assay with pT7_6His-AlfaTag-ZIF268 it was 0.0607 ± 0.0948 log2FC.

Turning to “CTCGAGGATATCAAGATCTGGCCTCGGCCTTTTATCGGGAACCTCTAGCTAGCCGACTCACTATAGGGATAATCGCCCTGAGCAAAGACC”, the binding signal in the assay with pT7_6His-AlfaTag-HOXD13 was determined as 1.63 ± 0.0763 log2FC; with pT7_6His-AlfaTag-ZIF268 it was 0.0806 ± 0.0794 log2FC.

Turning to “CTCGAGGATATCAAGATCTGGCCTCGGCACCGTAAAAGGAACCTCTAGCTAGCCGACTCACTATAGGGATAATCGCCCTGAGCAAAGACC”, the figures for the binding signal with pT7_6His-AlfaTag-HOXD13 and with pT7_6His-AlfaTag-ZIF268 were 1.91 ± 0.0753 log2FC and 0.0818 ± 0.0804 log2FC, respectively.

For the sequence “CTCGAGGATATCAAGATCTGGCCTCGGCCGCCTAAAAGGAACCTCTAGCTAGCCGACTCACTATAGGGATAATCGCCCTGAGCAAAGACC”, the binding signal in the assay with pT7_6His-AlfaTag-HOXD13 is -0.524 ± 0.115 log2FC; with pT7_6His-AlfaTag-ZIF268, 0.0248 ± 0.0968 log2FC.

For “CTCGAGGATATCAAGATCTGGCCTCGGCCAGGTAAAAGGAACCTCTAGCTAGCCGACTCACTATAGGGATAATCGCCCTGAGCAAAGACC”, the binding signal in the assay with pT7_6His-AlfaTag-HOXD13 was found to be 0.0831 ± 0.0976 log2FC.

Consider “CTCGAGGATATCAAGATCTGGCCTCGGCAAATTAAAAGGAACCTCTAGCTAGCCGACTCACTATAGGGATAATCGCCCTGAGCAAAGACC”, for which the binding signal with pT7_6His-AlfaTag-HOXD13 worked out at 2.15 ± 0.08 log2FC; with pT7_6His-AlfaTag-ZIF268, 0.0496 ± 0.0856 log2FC.

With “CTCGAGGATATCAAGATCTGGCCTCGGCCGCGCCCGCGGAACCTCTAGCTAGCCGACTCACTATAGGGATAATCGCCCTGAGCAAAGACC”, the values for the binding signal in the assay with pT7_6His-AlfaTag-HOXD13 and in the assay with pT7_6His-AlfaTag-ZIF268 were -1.09 ± 0.134 log2FC and 0.0207 ± 0.105 log2FC, respectively.

On to “CTCGAGGATATCAAGATCTGGCCTCGGCCTTTTAAGGGGAACCTCTAGCTAGCCGACTCACTATAGGGATAATCGCCCTGAGCAAAGACC”, for which the binding signal is 1.67 ± 0.0786 log2FC with pT7_6His-AlfaTag-HOXD13 and 0.073 ± 0.082 log2FC with pT7_6His-AlfaTag-ZIF268.

On to “CTCGAGGATATCAAGATCTGGCCTCGGCTAGCTAAAAGGAACCTCTAGCTAGCCGACTCACTATAGGGATAATCGCCCTGAGCAAAGACC”, for which the binding signal in the assay with pT7_6His-AlfaTag-HOXD13 is -0.637 ± 0.145 log2FC; with pT7_6His-AlfaTag-ZIF268, 0.0229 ± 0.123 log2FC.

On to “CTCGAGGATATCAAGATCTGGCCTCGGCACGTGGGCGGGAACCTCTAGCTAGCCGACTCACTATAGGGATAATCGCCCTGAGCAAAGACC”, for which the results for the binding signal in the assay with pT7_6His-AlfaTag-HOXD13 and in the assay with pT7_6His-AlfaTag-ZIF268 were -0.888 ± 0.116 log2FC and 3.56 ± 0.0868 log2FC, respectively.

Regarding “CTCGAGGATATCAAGATCTGGCCTCGGCGACATAAAAGGAACCTCTAGCTAGCCGACTCACTATAGGGATAATCGCCCTGAGCAAAGACC”, the binding signal was 1.3 ± 0.0763 log2FC with pT7_6His-AlfaTag-HOXD13 and 0.00765 ± 0.0777 log2FC with pT7_6His-AlfaTag-ZIF268.

Consider “CTCGAGGATATCAAGATCTGGCCTCGGCATTTTACAGGGAACCTCTAGCTAGCCGACTCACTATAGGGATAATCGCCCTGAGCAAAGACC”, for which the binding signal was 3.08 ± 0.0772 log2FC in the assay with pT7_6His-AlfaTag-HOXD13 and 0.116 ± 0.0849 log2FC with pT7_6His-AlfaTag-ZIF268.

Turning to “CTCGAGGATATCAAGATCTGGCCTCGGCAGGATAAAAGGAACCTCTAGCTAGCCGACTCACTATAGGGATAATCGCCCTGAGCAAAGACC”, the binding signal worked out at 0.374 ± 0.0721 log2FC in the assay with pT7_6His-AlfaTag-HOXD13 and 0.0545 ± 0.0675 log2FC in the assay with pT7_6His-AlfaTag-ZIF268.

The sequence “CTCGAGGATATCAAGATCTGGCCTCGGCCTTTTAACTGGAACCTCTAGCTAGCCGACTCACTATAGGGATAATCGCCCTGAGCAAAGACC” returned a binding signal with pT7_6His-AlfaTag-HOXD13 of 1.7 ± 0.0719 log2FC.

Turning to “CTCGAGGATATCAAGATCTGGCCTCGGCTTTTTATTTGGAACCTCTAGCTAGCCGACTCACTATAGGGATAATCGCCCTGAGCAAAGACC”, the binding signal with pT7_6His-AlfaTag-HOXD13 turned out to be 2.91 ± 0.0833 log2FC; in the assay with pT7_6His-AlfaTag-ZIF268, 0.188 ± 0.0912 log2FC.

Regarding “CTCGAGGATATCAAGATCTGGCCTCGGCGTTTTACCAGGAACCTCTAGCTAGCCGACTCACTATAGGGATAATCGCCCTGAGCAAAGACC”, the binding signal with pT7_6His-AlfaTag-HOXD13 worked out at 0.423 ± 0.103 log2FC; in the assay with pT7_6His-AlfaTag-ZIF268 it was 0.0291 ± 0.0981 log2FC.

In the assay with pT7_6His-AlfaTag-HOXD13, “CTCGAGGATATCAAGATCTGGCCTCGGCCTCATAAAAGGAACCTCTAGCTAGCCGACTCACTATAGGGATAATCGCCCTGAGCAAAGACC” yielded a binding signal of 3.06 ± 0.0788 log2FC.

As for “CTCGAGGATATCAAGATCTGGCCTCGGCGCGGATGCGGGAACCTCTAGCTAGCCGACTCACTATAGGGATAATCGCCCTGAGCAAAGACC”, the binding signal worked out at 0.465 ± 0.106 log2FC with pT7_6His-AlfaTag-HOXD13 and 0.109 ± 0.102 log2FC in the assay with pT7_6His-AlfaTag-ZIF268.

For “CTCGAGGATATCAAGATCTGGCCTCGGCATTTGGGCGGGAACCTCTAGCTAGCCGACTCACTATAGGGATAATCGCCCTGAGCAAAGACC”, the binding signal with pT7_6His-AlfaTag-HOXD13 was -0.941 ± 0.11 log2FC; with pT7_6His-AlfaTag-ZIF268, 0.125 ± 0.0899 log2FC.

With “CTCGAGGATATCAAGATCTGGCCTCGGCATTTTATATGGAACCTCTAGCTAGCCGACTCACTATAGGGATAATCGCCCTGAGCAAAGACC”, the binding signal with pT7_6His-AlfaTag-HOXD13 was found to be 3.31 ± 0.0819 log2FC; with pT7_6His-AlfaTag-ZIF268 it was 0.238 ± 0.0895 log2FC.

In the case of “CTCGAGGATATCAAGATCTGGCCTCGGCGTGTTAAAAGGAACCTCTAGCTAGCCGACTCACTATAGGGATAATCGCCCTGAGCAAAGACC”, the binding signal with pT7_6His-AlfaTag-HOXD13 was found to be 1.46 ± 0.0736 log2FC.

For “CTCGAGGATATCAAGATCTGGCCTCGGCAGAATAAAAGGAACCTCTAGCTAGCCGACTCACTATAGGGATAATCGCCCTGAGCAAAGACC”, the values for the binding signal with pT7_6His-AlfaTag-HOXD13 and with pT7_6His-AlfaTag-ZIF268 were 0.976 ± 0.0851 log2FC and 0.0567 ± 0.0846 log2FC, respectively.
